# Test results as given in PubChem BioAssay (EPA / NIEHS).
# Results filed as inconclusive are left out. Active and inactive are the calls of the source. Rule for the calls, unless noted: active = hit-call score of the fitted dose curve at least 0.9, where 1 is the maximum; inactive = score below 0.9.
# Legend:
# SERPINA7 (gene 6906) = assay: CCTE_GLTED_hTBG: CCTE's human Thyroxine-binding Globulin (TBG) Inhibition Assay, Great Lakes Toxicology and Ecology Division (GLTED) Lab (AID 2284343; active = hit-call score of the fitted dose curve at least 0.9, where 1 is the maximum;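 note: active chemicals lower fluorescence versus DMSO baseline by displacing probe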)
# Outline: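 hTBG + test chem, 2 h; ANSA probe displacement; fluorescence readout ex380/em475; DMSO = neg ctrl/baseline; cell-free.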
# TTR (gene 7276) = assay: CCTE_GLTED_hTTR_0.125uM: CCTE's human Transthyretin (hTTR) Inhibition Assay, with 0.125uM TTR, Great Lakes Toxicology and Ecology Division (GLTED) Lab (AID 2284431);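 note: hits lower the fluorescence signal relative to DMSO baseline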
# Outline: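 Probe-displacement format: chemicals competing for the T4 site release ANSA from 0.125uM TTR during a 2 h incubation, measured by fluorescence at 380 excitation and 475 emission.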
# [1] = CCTE_Mundy_HCI_iCellGluta_NOG_NeuriteCount: CCTE's Neurite Outgrowth Assay in iCellGluta cells for Neurite Count, Mundy Lab (AID 2284342; active = hit-call score of the fitted dose curve at least 0.9, where 1 is the maximum;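 note: chemical exposure about 48 hours starting 2 hours after plating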)
# [2] = system: SRY-box transcription factor 17 (SOX17) Protein Expression, Deisenroth Lab, SOX17 (gene 64321); assay: CCTE_Deisenroth_DEVTOX-GLR_legacy_Sox17: (Legacy) CCTE's DevTox GLR-Endo Assay Evaluation of SRY-box transcription factor 17 (SOX17) Protein Expression, Deisenroth Lab (AID 2284341); settings: actives raise or lower the signal
# Outline: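 RUES2-GLR human pluripotent cells differentiated toward endoderm for 48 h, dosed twice at 24 h intervals (1 nM–200 uM, 10 points). Imaging gives % SOX17+ cells (intensity >5x BMAD above pluripotent control median); bidirectional fit versus 0.2% DMSO.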
# [3] = system: SRY-box transcription factor 2 (SOX2) Protein Expression, Deisenroth Lab, SOX2 (gene 6657); assay: CCTE_Deisenroth_DEVTOX-GLR_legacy_Sox2: (Legacy) CCTE's DevTox GLR-Endo Assay Evaluation of SRY-box transcription factor 2 (SOX2) Protein Expression, Deisenroth Lab (AID 2284346)
# Outline: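 RUES2-GLR human pluripotent cells seeded 24 h, then differentiated 48 h in defined media with two chemical doses 24 h apart (10-point, 1 nM–200 uM). Fixed, nuclear-stained, imaged; % Sox2+ cells (>5x BMAD over endoderm control median), DMSO-subtracted, fitted upward.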
# [4] = system: SRY-box transcription factor 17 (SOX17) Protein Expression, Deisenroth Lab, SOX17 (gene 64321); assay: CCTE_Deisenroth_DEVTOX-GLR_Endo_SOX17: CCTE's DevTox GLR-Endo Assay Evaluation of SRY-box transcription factor 17 (SOX17) Protein Expression, Deisenroth Lab (AID 2284413)
# Outline: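 Endpoint: % change in SOX17+ fraction (SOX17+ cells / cell count) vs 0.2% DMSO solvent control. RUES2-GLR reporter cells, 48 h endoderm differentiation, two doses at 24 h intervals, high-content fluorescence imaging, 5 fields/well.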
# [5] = system: Brachyury (BRA) Protein Expression, TBXT (gene 6862); assay: CCTE_Deisenroth_DEVTOX-GLR_Endo_BRA: CCTE's DevTox GLR-Endo Assay Evaluation of Brachyury (BRA) Protein Expression, Deisenroth Lab (AID 2284417)
# Outline: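 RUES2-GLR pluripotent cells differentiated 48 h with two chemical exposures 24 h apart, 10-point range 1 nM - 200 uM. Percentage of BRA+ cells per total count by high-content imaging, minus 0.2% DMSO control.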
# [6] = CCTE_Deisenroth_DEVTOX-GLR_Endo_CellCount: Viability Assessment in CCTE's DevTox GLR-Endo Assay, Deisenroth Lab (AID 2284420)
# Outline: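 Viability in differentiating RUES2-GLR cultures is scored by fluorescent nuclear counts after 48 h and two 24-hourly chemical treatments, as percent change from the 0.2% DMSO control.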
# [7] = system: SRY-box transcription factor 17 (SOX17) Protein Expression, Deisenroth Lab, SOX17 (gene 64321); assay: CCTE_Deisenroth_DEVTOX-GLR_Pluri_SOX17: CCTE's DevTox GLR-Pluri Assay Evaluation of SRY-box transcription factor 17 (SOX17) Protein Expression, Deisenroth Lab (AID 2284427; active = hit-call score of the fitted dose curve at least 0.9, where 1 is the maximum)
# Outline: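 Seed cells 24 h; differentiate 48 h, dosing at 0 and 24 h (1 nM - 200 uM); fix, stain nuclei, image 5 fields per well; count SOX17+ cells over total cells and subtract 0.2% DMSO control.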
# [8] = system: SRY-box transcription factor 2 (SOX2) Protein Expression, Deisenroth Lab, SOX2 (gene 6657); assay: CCTE_Deisenroth_DEVTOX-GLR_Pluri_SOX2: CCTE's DevTox GLR-Pluri Assay Evaluation of SRY-box transcription factor 2 (SOX2) Protein Expression, Deisenroth Lab (AID 2284428)
# Outline: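 SOX2 expression frequency is scored in a human pluripotent reporter line, RUES2-GLR, exposed to chemicals twice over 48 h. Imaging-based SOX2+ cell percentage is normalized as change versus 0.2% DMSO.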
# [9] = system: Brachyury (BRA) Protein Expression, Deisenroth Lab, TBXT (gene 6862); assay: CCTE_Deisenroth_DEVTOX-GLR_Pluri_BRA: CCTE's DevTox GLR-Pluri Assay Evaluation of Brachyury (BRA) Protein Expression, Deisenroth Lab (AID 2284429; active = hit-call score of the fitted dose curve at least 0.9, where 1 is the maximum)
# Outline: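 Human pluripotent RUES2-GLR cells, seeded 24 h, were differentiated 48 h in defined media with two chemical doses at 24-h intervals (10-point, 1 nM - 200 uM). Readout: percent BRA+ cells by fluorescent reporter imaging, minus 0.2% DMSO control.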
# [10] = CCTE_Deisenroth_DEVTOX-GLR_Pluri_CellCount: Viability Assessment in CCTE's DevTox GLR-Pluri Assay Evaluation of Total Cell Counts, Deisenroth Lab (AID 2284430)
# Outline: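 RUES2-GLR human pluripotent cells, seeded 24 h, then differentiated 48 h with two chemical exposures 24 h apart; 10-point series 1 nM - 200 uM. Fixed, nuclear-stained, imaged (5 fields/well); nuclei count as % change vs 0.2% DMSO.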
# [11] = CCTE_Deisenroth_H295R-HTRF_384WELL_ESTRADIOL: CCTE's H295R-HTRF Assay Evaluation of Estradiol Concentration, Deisenroth Lab (AID 2284361); settings: actives raise or lower the signal
# Outline: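 H295R cells exposed 48 h to chemicals at 0.001 - 100 uM final (nine points, triplicate); estradiol in conditioned medium measured by HTRF immunoassay, fitted bidirectionally versus DMSO. Viability by CellTiter-Glo on same plates.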
# [12] = CCTE_Deisenroth_H295R-HTRF_384WELL_TESTOSTERONE: CCTE's H295R-HTRF Assay Evaluation of Testosterone Concentration, Deisenroth Lab (AID 2284373); settings: actives raise or lower the signal
# Outline: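 Secreted testosterone was quantified by HTRF immunoassay of medium from human adrenocortical H295R cells after 48 h chemical exposure at 0.001–100 uM final. Gain or loss was fitted against DMSO. ATP-based viability was read on matched wells, five experimental replicates.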
# [13] = CCTE_Deisenroth_H295R-HTRF_384WELL_CTOX: Cytotoxicity Assessment in CCTE's H295R-HTRF Assay, Deisenroth Lab (AID 2284380; active = hit-call score of the fitted dose curve at least 0.9, where 1 is the maximum)
# Outline: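 H295R adrenocortical carcinoma cells plated 24 h, then exposed 48 h to nine-point series 0.001–100 uM final, triplicate, n=5. ATP measured by CellTiter-Glo 2.0 luminescence on same plates after medium collection; loss versus DMSO.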
# [14] = CCTE_Padilla_ZF_Score.General: CCTE's 144 Hour Post-fertilization zebrafish Assay Score for General Malformation, Padilla Lab (AID 2284411)
# Outline: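 Wild-type zebrafish embryos were plated singly at 6-8 hpf in 10% Hanks' and exposed in sealed wells at 26C until rinsed on 5 dpf. At 6 dpf two blinded assessors scored mortality, hatching and malformations by stereomicroscopy; gain-of-signal versus DMSO.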
# [15] = system: SRY-box transcription factor 2 (SOX2) Protein Expression, Deisenroth Lab, SOX2 (gene 6657); assay: CCTE_Deisenroth_DEVTOX-GLR_Endo_SOX2: CCTE's DevTox GLR-Endo Assay Evaluation of SRY-box transcription factor 2 (SOX2) Protein Expression, Deisenroth Lab (AID 2284412; active = hit-call score of the fitted dose curve at least 0.9, where 1 is the maximum)
# Outline: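 RUES2-GLR human pluripotent cells were seeded 24 h, then differentiated 48 h with two chemical exposures 24 h apart. Cells were fixed, nuclei stained and imaged by high-content microscopy. Endpoint is %SOX2+ cells over cell count, minus 0.2% DMSO control; 10-point series 1 nM–200 uM.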
compound,measurement,setting,value
CCCN(CCC)c1c([N+](=O)[O-])cc(C(F)(F)F)c(N)c1[N+](=O)[O-],AC50,SERPINA7 (gene 6906),0.322 µM (active)
same,AC50,TTR (gene 7276),0.348 µM (active)
CSC(=O)c1cccc2nnsc12,outcome,[1],inactive
COC(=O)CSc1cc(N=c2sc(=O)n3n2CCCC3)c(F)cc1Cl,AC50,SERPINA7 (gene 6906),25.9 µM (active)
OB(O)O,outcome,[2],inactive
same,outcome,[3],inactive
same,outcome,[4],inactive
same,AC50,[5],30.5 µM (active)
same,outcome,[6],inactive
same,outcome,[7],inactive
same,outcome,[8],inactive
same,outcome,[9],inactive
same,outcome,[10],inactive
S=C(S)NCCNC(=S)S.[Mn+2].[S-]C([S-])=NCCN=C([S-])[S-].[Zn+2],outcome,[1],inactive
COc1c(Cl)ccc(Cl)c1C(=O)O,AC50,SERPINA7 (gene 6906),47.7 µM (active)
CCCN(CCC)C(=O)SCC,outcome,[1],inactive
CCCCC(CC)COC(=O)c1ccccc1C(=O)O (configuration not stated),AC50,[2],100 µM (active)
same,AC50,SERPINA7 (gene 6906),18.3 µM (active)
same,outcome,[3],inactive
same,AC50,[4],100 µM (active)
same,AC50,[5],160 µM (active)
same,AC50,[6],109 µM (active)
same,AC50,[7],100 µM (active)
same,AC50,[8],100 µM (active)
same,AC50,[9],70.4 µM (active)
same,outcome,[10],inactive
same,AC50,TTR (gene 7276),1.44 µM (active)
CCCCOCCOCCOCc1cc2c(cc1CCC)OCO2,outcome,[11],inactive
same,outcome,[12],inactive
same,outcome,[13],inactive
O=C(Nc1ccc([N+](=O)[O-])cc1Cl)c1cc(Cl)ccc1O,outcome,SERPINA7 (gene 6906),inactive
same,AC50,TTR (gene 7276),0.633 µM (active)
O=C(O)C1(C(=O)Nc2ccc(Cl)cc2Cl)CC1,AC50,SERPINA7 (gene 6906),66 µM (active)
same,AC50,TTR (gene 7276),8.06 µM (active)
C#CCOC(=O)[C@@H](C)Oc1ccc(Oc2ncc(Cl)cc2F)cc1,AC50,[1],34 µM (active)
COC(=O)c1ccc(I)cc1S(=O)(=O)NC(=O)Nc1nc(C)nc(OC)n1,AC50,TTR (gene 7276),1.8 µM (active)
COCCO,outcome,[14],inactive
Cc1nn(C)c(Oc2ccccc2)c1C=NOCc1ccc(C(=O)OC(C)(C)C)cc1,AC50,[1],1.39 µM (active)
CCN(CC)C(=O)c1cccc(C)c1,outcome,[1],inactive
CC(=O)S[C@@H]1CC2=CC(=O)CC[C@]2(C)[C@H]2CC[C@@]3(C)[C@@H](CC[C@@]34CCC(=O)O4)[C@H]12,outcome,[11],inactive
same,AC50,[12],1.28 µM (active)
same,outcome,[13],inactive
CCN(Cc1c(F)cccc1Cl)c1c([N+](=O)[O-])cc(C(F)(F)F)cc1[N+](=O)[O-],AC50,SERPINA7 (gene 6906),0.62 µM (active)
O=C(c1ccccc1)C1CCCCC1,AC50,SERPINA7 (gene 6906),50 µM (active)
CC(C)CCCCCCc1ccc(O)cc1,AC50,SERPINA7 (gene 6906),5.2 µM (active)
same,AC50,TTR (gene 7276),1.87 µM (active)
CC(C)(c1ccc(O)cc1)c1ccc(O)cc1,AC50,[2],51.4 µM (active)
same,AC50,SERPINA7 (gene 6906),12.4 µM (active)
same,AC50,[3],50.7 µM (active)
same,AC50,[11],37 µM (active)
same,AC50,[12],0.804 µM (active)
same,AC50,[13],15 µM (active)
same,AC50,[15],64.4 µM (active)
same,AC50,[4],50.8 µM (active)
same,AC50,[5],83.8 µM (active)
same,AC50,[6],35.5 µM (active)
same,AC50,[7],29.3 µM (active)
same,AC50,[8],38.9 µM (active)
same,AC50,[9],38.4 µM (active)
same,AC50,[10],19.7 µM (active)
same,AC50,TTR (gene 7276),7.82 µM (active)
C=CCOC(Cn1ccnc1)c1ccc(Cl)cc1Cl (configuration not stated),AC50,[11],0.447 µM (active)
same,AC50,[12],1.87 µM (active)
same,AC50,[13],84.6 µM (active)
N#CSCSc1nc2ccccc2s1,AC50,SERPINA7 (gene 6906),33.2 µM (active)
same,AC50,TTR (gene 7276),10.1 µM (active)
CCC(C)OC(=O)N1CCCCC1CCO (configuration not stated),outcome,[14],inactive
